Here are results for 13 compounds from PubChem BioAssay (NCI).

Compounds without any hit were thinned out: in the full panel of roughly 83,000, 20% have a hit.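 Activity criterion: percent growth below 10, measured after cells in 96-well plates were exposed to a single compound concentration for 48 hours.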 Activity calls are given as the source filed them.

For the assay, the system named is SK-OV-3 ovarian. Kind of assay: NCI-60 one-dose screen, 48 h (100 = growth as untreated, 0 = no growth, -100 = all killed). Particulars: 10 µM.
In the case of `Cc1ccc(CNC(=O)Cc2ccc3c(c2)CN(C2CCC(=O)NC2=O)C3=O)cc1` (stereo not drawn), the growth was 18.4% (inactive).

For the compound `CC1(c2ccccc2)NC(=O)N(CC(=O)Nc2ccc(C(=O)/C=C/c3ccc(Br)cc3)cc2)C1=O` (stereo not drawn), the growth was 94.3% (inactive).

Take `COc1ccc(-c2cc(C(=O)N=Nc3c(O)[nH]c4ccccc34)c3ccccc3n2)cc1`: the growth is 80.9% (inactive). To `Cc1ccn2c(C(=O)c3ccccc3)cc(-c3cc(-c4ccc(N(C)C)cc4)c(C#N)c(N)n3)c2c1` belongs 65.2% (inactive); to `COc1ccc(C(=O)/C=C/c2cc(C(F)(F)F)cc(C(F)(F)F)c2)cc1S(N)(=O)=O`, 20% (inactive). To `COc1cccc2nc(Nc3ccc(F)c(NC(=O)c4ccc(CN5CCN(C)CC5)c(C(F)(F)F)c4)c3)ccc12` belongs 53.8% (inactive). Take `O=C(Nc1cccc(C(F)(F)F)c1)c1cncc(C#Cc2cnc3ccc(N4CCOCC4)nn23)c1`: the growth was 3.44% (active). Turning to `O=C(CNc1nc(-c2ccccc2)cs1)Nc1ccc([N+](=O)[O-])cc1`, the growth is 53.9% (inactive). As to `COC[C@@H](CC(C)C)N=C1N/C(=C\c2ccc3ncsc3c2)C(=O)N1C`, the growth is 0.794% (active). In the case of `COc1ccsc1/C=N/NC(=O)c1[nH]c2ccc(Br)cc2c1-c1ccccc1`, the growth is 20.9% (inactive). To `CCOC(=O)C1NN(c2ccc(S(N)(=O)=O)cc2)c2nc3nc(-c4cccs4)cc(-c4cccs4)c3c(=O)n21` (stereo not drawn) belongs 93.6% (inactive). Consider `O=c1c2ccccc2nc(COc2ccccc2)n1/N=C/c1ccc(N2CCCC2)cc1`, for which the growth was 113% (inactive). To `O=C(CNc1nc(-c2ccccc2)cs1)Nc1cccc([N+](=O)[O-])c1` belongs -22% (active).
